Assay results taken from PubChem BioAssay AID1159580 (chemical genetic matrix, 2015).
Several values for one entry are separate records, joined by “and”; a condition that tells them apart may be missing. Equal values may be shown once. About 2,000 (36%) of roughly 5,500 compounds were called active. Not shown: some 18% with an inconclusive outcome. Rule as the data show it: active = normalized growth mostly below about 0.91 (no sharp cut-off); inconclusive = no clear call, values can overlap the other calls; inactive = mostly above about 0.92. The list shows a part of the results.

Experiment: chemical genetic growth profiling, strain panel (AID 1159580);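 also: tested at 20 µM; growth read once vehicle control cultures reached saturation at 30 °C; 1 = growth at the plate median or of vehicle wells; lower values mean less growth of the strain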
Conditions: S. cerevisiae deletion strains, growth OD

Measured: normalized growth

OC/C=C/c1ccc(O)c(O)c1
active: locus YGR252W, strain gcn5, hits give low values 1.24 [resistant] | locus YLR371W, strain rom2, hits give low values 0.86
inactive: locus YAL013W, strain DEP1, hits give low values 0.995 | locus YAL021C, strain ccr4, hits give low values 0.977 | locus YAL026C, strain drs2, hits give low values 1 | locus YAL030W, strain snc1, hits give low values 0.995 | locus YBL061C, strain skt5, hits give low values 0.996 | locus YBR009C, strain hhf1, hits give low values 0.994 | locus YBR021W, strain FUR4, hits give low values 1.03 | locus YBR023C, strain chs3, hits give low values 0.995 | locus YBR171W, strain sec66, hits give low values 1.01 | locus YBR229C, strain ROT2, hits give low values 1 | locus YBR231C, strain swc5, hits give low values 0.993 | locus YBR279W, strain paf1, hits give low values 0.996 | locus YCL011C, strain gbp2, hits give low values 0.994 | locus YCL016C, strain dcc1, hits give low values 0.995 | locus YCL029C, strain bik1, hits give low values 0.96 | locus YCL061C, strain MRC1, hits give low values 0.996 | locus YCL069W, strain vba3, hits give low values 0.992 | locus YCR088W, strain abp1, hits give low values 1.01 | locus YDL005C, strain med2, hits give low values 0.996 | locus YDL035C, strain GPR1, hits give low values 1.02 | locus YDL040C, strain nat1, hits give low values 0.988 | locus YDL074C, strain BRE1, hits give low values 0.945 | locus YDL101C, strain DUN1, hits give low values 0.991 | locus YDL134C, strain PPH21, hits give low values 1.05 | locus YDL185W, strain tfp1, hits give low values 0.953 | locus YDL192W, strain arf1, hits give low values 0.973 | locus YDR001C, strain nth1, hits give low values 0.994 | locus YDR069C, strain doa4, hits give low values 1.01 | locus YDR101C, strain arx1, hits give low values 0.962 | locus YDR137W, strain rgp1, hits give low values 0.968 | locus YDR159W, strain sac3, hits give low values 0.966 | locus YDR162C, strain NBP2, hits give low values 0.993 | locus YDR195W, strain ref2 0.951 | locus YDR297W, strain sur2, hits give low values 1 | locus YDR318W, strain mcm21, hits give low values 0.984 | locus YDR334W, strain swr1, hits give low values 0.991 | locus YDR335W, strain msn5, hits give low values 0.996 | locus YDR388W, hits give low values 0.98 | locus YDR392W, strain spt3, hits give low values 1.01 | locus YDR502C, strain sam2, hits give low values 0.993 | locus YEL003W, strain gim4, hits give low values 0.997 | locus YEL037C, strain rad23, hits give low values 1 | locus YEL061C, strain CIN8 (second series), hits give low values 0.991 | locus YEL061C, strain CIN8, hits give low values 0.978 | locus YER015W, strain faa2, hits give low values 1 | locus YER016W, strain bim1, hits give low values 0.992 | locus YER110C, hits give low values 0.954 | locus YER111C, strain swi4, hits give low values 1.01 | locus YER155C, strain BEM2 (second series), hits give low values 0.991 | locus YER155C, strain BEM2, hits give low values 0.987 | locus YER167W, strain BCK2, hits give low values 0.978 | locus YFR010W, strain ubp6, hits give low values 0.999 | locus YGL078C, strain dbp3, hits give low values 1.02 | locus YGL086W, strain mad1, hits give low values 0.937 | locus YGL167C, strain pmr1, hits give low values 1 | locus YGL173C, strain kem1, hits give low values 1.01 | locus YGL227W, strain vid30, hits give low values 1.01 | locus YGL240W, strain doc1, hits give low values 1.03 | locus YGL248W, strain PDE1, hits give low values 1.01 | locus YGL253W, strain hxk2, hits give low values 1.01 | locus YGR135W, strain pre9, hits give low values 1 | locus YHR013C, strain ard1, hits give low values 0.976 | locus YHR027C, strain rpn1, hits give low values 0.987 | locus YHR030C, strain SLT2, hits give low values 0.978 and 0.986 | locus YHR079C, strain IRE1 (second series), hits give low values 0.96 | locus YHR079C, strain IRE1, hits give low values 0.996 | locus YHR094C, strain hxt1, hits give low values 0.969 | locus YHR129C, strain ARP1, hits give low values 0.991 | locus YHR142W, strain chs7, hits give low values 1 | locus YHR200W, strain rpn10, hits give low values 0.966 | locus YIL066C, strain RNR3, hits give low values 0.996 | locus YIL073C, strain SPO22, hits give low values 0.912 | locus YIL125W, strain kgd1, hits give low values 0.98 | locus YIR030C, strain dcg1, hits give low values 0.969 | locus YJL092W, strain hpr5, hits give low values 0.995 | locus YJL095W, strain BCK1 (second series), hits give low values 1 | locus YJL095W, strain BCK1, hits give low values 1.02 and 0.999 | locus YJL115W, strain asf1, hits give low values 0.999 | locus YJL129C, strain trk1, hits give low values 0.994 | locus YJL134W, strain LCB3, hits give low values 0.986 | locus YJL154C, strain vps35, hits give low values 0.998 | locus YJL164C, strain tpk1, hits give low values 0.998 | locus YJL166W, strain qcr8, hits give low values 1 | locus YJL168C, strain set2, hits give low values 0.962 | locus YJL187C, strain SWE1 (second series), hits give low values 0.997 | locus YJL187C, strain SWE1, hits give low values 0.992 | locus YJR043C, strain POL32, hits give low values 1.02 | locus YJR066W, strain TOR1, hits give low values 0.946 | locus YJR075W, strain HOC1, hits give low values 0.984 | locus YKL009W, strain mrt4, hits give low values 1.01 | locus YKL068W, hits give low values 0.959 | locus YKL085W, strain MDH1 (second series), hits give low values 0.95 | locus YKL085W, strain MDH1, hits give low values 0.95 | locus YKL160W, strain elf1, hits give low values 1 | locus YKR001C, strain vps1, hits give low values 0.972 | locus YKR026C, strain gcn3, hits give low values 1 | locus YKR091W, strain srl3, hits give low values 1 | locus YLL001W, strain dnm1, hits give low values 0.989 | locus YLL026W, hits give low values 1 | locus YLL041C, strain sdh2, hits give low values 0.999 | locus YLR027C, strain aat2, hits give low values 0.988 | locus YLR039C, strain RIC1, hits give low values 0.938 | locus YLR058C, strain SHM2, hits give low values 0.996 | locus YLR102C, strain apc9, hits give low values 0.961 | locus YLR113W, strain HOG1, hits give low values 0.98 | locus YLR221C, strain rsa3, hits give low values 1 | locus YLR258W, strain gsy2, hits give low values 1.02 | locus YLR262C, strain YPT6 (second series), hits give low values 0.991 | locus YLR262C, strain YPT6, hits give low values 0.942 | locus YLR268W, strain sec22, hits give low values 0.96 | locus YLR320W, strain mms22, hits give low values 1 | locus YLR330W, strain CHS5, hits give low values 0.934 | locus YLR342W, strain FKS1 (second series), hits give low values 1.04 | locus YLR342W, strain FKS1, hits give low values 1.01 | locus YLR357W, strain rsc2, hits give low values 0.988 | locus YLR370C, strain arc18, hits give low values 0.993 | locus YLR384C, strain iki3, hits give low values 0.992 | locus YLR418C, strain cdc73, hits give low values 0.988 | locus YML016C, strain PPZ1, hits give low values 0.992 | locus YML032C, strain rad52, hits give low values 1.01 | locus YML120C, strain ndi1, hits give low values 0.992 | locus YML124C, strain tub3, hits give low values 0.96 | locus YMR058W, strain fet3, hits give low values 1.01 | locus YMR078C, strain ctf18, hits give low values 0.95 | locus YMR125W, strain sto1, hits give low values 0.995 | locus YMR129W, hits give low values 0.997 | locus YMR205C, strain PFK2, hits give low values 0.983 | locus YMR223W, strain ubp8, hits give low values 0.98 | locus YMR231W, strain pep5, hits give low values 0.979 | locus YMR263W, strain SAP30, hits give low values 0.989 | locus YMR307W, strain GAS1, hits give low values 1.09 | locus YNL067W, strain RPL9B, hits give low values 0.997 | locus YNL071W, strain lat1, hits give low values 0.993 | locus YNL128W, strain TEP1, hits give low values 0.966 | locus YNL153C, strain GIM3, hits give low values 0.999 | locus YNL183C, strain NPR1, hits give low values 0.963 | locus YNL209W, strain ssb2, hits give low values 0.991 | locus YNL233W, strain BNI4, hits give low values 0.994 | locus YNL248C, strain rpa49, hits give low values 1 | locus YNL250W, strain rad50, hits give low values 0.909 | locus YNL271C, strain bni1, hits give low values 0.963 | locus YNL298W, strain CLA4, hits give low values 0.991 | locus YNL307C, strain MCK1, hits give low values 0.953 | locus YNL322C, strain KRE1 (second series), hits give low values 1 | locus YNR049C, strain mso1, hits give low values 0.997 | locus YNR052C, strain pop2, hits give low values 0.98 | locus YOL012C, strain htz1 0.905 | locus YOL147C, strain pex11, hits give low values 0.963 | locus YOR001W, strain rrp6, hits give low values 1.01 | locus YOR061W, strain CKA2, hits give low values 0.995 | locus YOR069W, strain VPS5, hits give low values 0.986 | locus YOR070C, strain gyp1, hits give low values 0.985 | locus YOR080W, strain dia2, hits give low values 0.994 | locus YOR083W, strain WHI5, hits give low values 1 | locus YOR106W, strain vam3, hits give low values 1.01 | locus YOR136W, strain idh2, hits give low values 0.953 | locus YOR144C, strain elg1, hits give low values 0.971 | locus YOR184W, strain ser1, hits give low values 1.02 | locus YOR231W, strain MKK1, hits give low values 1 | locus YOR265W, strain rbl2, hits give low values 0.989 | locus YOR270C, strain vph1, hits give low values 0.994 | locus YOR290C, strain snf2, hits give low values 1.02 | locus YOR316C, strain cot1, hits give low values 0.957 | locus YPL051W, strain arl3, hits give low values 1.05 | locus YPL055C, strain LGE1, hits give low values 1 | locus YPL078C, strain atp4, hits give low values 0.994 | locus YPL106C, strain sse1, hits give low values 0.988 | locus YPL240C, strain hsp82, hits give low values 0.995 | locus YPL241C, strain CIN2, hits give low values 0.988 | locus YPL256C, strain CLN2, hits give low values 0.956 | locus YPR119W, strain clb2, hits give low values 0.946 | locus YPR141C, strain kar3, hits give low values 0.938 | locus YPR163C, strain tif3, hits give low values 0.973 | locus YPR167C, strain met16, hits give low values 0.967 | strain wtn01, hits give low values 0.949
